Assay results from PubChem BioAssay AID1259313 (Sanford-Burnham Center for Chemical Genomics, 2017).
The whole screen tested about 340,000 compounds, of which about 8,500 (2.5%) were called active.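 Rule for the calls: active = melting temperature shift of at least 10% of the positive control shift, at one fixed dose; inactive = the rest.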 The sample as a whole holds a higher share of actives than the screen did.

tested on: Glutamate receptor ionotropic, NMDA 3A (GRIN3A) ligand-binding domain; test: binders of NR3A ligand-binding domain, primary screen, biophysical, differential scanning fluorimetry, uHTS (AID 1259313); conditions: NR3A LBD differential scanning fluorimetry, at 25 µM, active compounds read high, 0% = protein alone, 100% = glycine-bound protein

Tm shift relative to glycine control, inactive:
CCCNC(=O)CSc1nc(Cc2ccccc2)nc2ccccc12 -0.71%
CCN1C(=O)[C@@H]2[C@@H](c3ccc(-c4cccc(Cl)c4)cc3)N3CCC[C@@]3(C(=O)OC)[C@@H]2C1=O -0.81%
O=C1c2ccccc2C(=O)N1CC1c2ccccc2CCN1S(=O)(=O)c1ccccc1 (centres undefined) -1.14%
Cc1cc(Cl)ccc1OCCCC(=O)Nc1cccc(-n2cnnn2)c1 4.11%
C=C(C)COc1ccc(-c2nc(N)ncc2-c2ccccc2OC)c(O)c1 -3.37%
Cc1nn(Cc2ccc(Cl)cc2)c(Cl)c1/C=N/NC(=O)c1cccnc1 -6.33%
Cc1cccc(C=CC(=O)c2ccc(Cl)cc2)c1 4.44%
O=C(COC(=O)c1ccc(Cl)nc1)NCc1ccc2c(c1)OCO2 -1.93%
CCOc1ccc(Cn2nnc(C(=O)Nc3ccc(OC)cc3OC)c2N)cc1 2.21%
Cc1nnc(NC2=NCCCCC2)o1 -2%
COc1ccccc1NC(=O)CN(c1ccccc1OC)S(=O)(=O)c1ccccc1 0.31%
CCc1ccccc1NC(=O)CN(c1ccc(OC)cc1OC)S(=O)(=O)c1ccccc1[N+](=O)[O-] -2.68%
Cc1nc2ccccc2n1CC(=O)N/N=C/c1cccs1 -4.96%
CC(C)c1ccc(NC(=S)NNc2ccc(Cl)c(C(=O)O)c2)cc1 -0.77%
CC(=O)NCCC(=O)Nc1cc(S(=O)(=O)N2CCCCC2)ccc1Oc1cccc(C)c1 1.88%
Cc1ccc(-c2csc(NCCc3nc4cc(Cl)c(Cl)cc4n3CCOCCO)n2)cc1 -1.81%
CC1CN(C(=O)COC(=O)c2cccc(NS(=O)(=O)c3ccccc3)c2)CC(C)O1 (centres undefined) 2.04%
NC(=O)Cn1cc(/C=N\NS(=O)(=O)c2ccccc2)c2ccccc21 -34.7%
CCOC(=O)NNc1cc(C(F)(F)F)ccn1 0%
COc1ccc(/C=N/Nc2nc(-c3ccc(C)cc3)c(C#N)c(=O)[nH]2)cc1 -2.83%
C/C=C/C(=O)OCc1csc(CC(=O)Nc2ccccc2C)n1 -1.3%
Cc1n[nH]c(=O)c2c(NC(=O)COC(=O)c3ncc(Cl)c(Cl)c3Cl)oc(C)c12 4.91%
Cc1cccc(C(=O)Nc2nnc(Cc3c[nH]c4ccccc34)s2)c1 -7.42%
Cc1ccc2occ(/C=N/NC(=O)c3ccccc3C)c(=O)c2c1 -0.75%
O=C(NN=Cc1ccccc1O)C(=O)NN=Cc1ccccc1O -0.25%
Cc1ccc(-c2nnc(C)c(N3CC(C)OC(C)C3)n2)cc1 (centres undefined) -2.74%
COc1ccc(C(=O)Nc2sc(C)c(C)c2CN2CCOCC2)cc1 -2.24%
COc1ccc(N2CCN(CCNC(=O)Nc3cc(Cl)ccc3Cl)CC2)cc1 -1.01%
O=C(Nc1nccs1)C1CCCN1S(=O)(=O)c1cccc2cccnc12 (centres undefined) 0.08%
CCCCN(C(=O)c1nn(C)c(=O)c2ccccc12)c1c(N)n(CCC)c(=O)[nH]c1=O 0.36%
CC(NC(=O)Nc1ccccc1)c1ccccc1 (centres undefined) -5.71%
COc1ccc(-c2cn[nH]c2-c2ccc(OC)cc2)cc1 0%
COc1ccc(-c2noc(C(C)NS(=O)(=O)c3ccc(NC(C)=O)cc3)n2)cc1 (centres undefined) -8.89%
N#Cc1cccc(CSc2nnc(CCCO)n2-c2ccccc2)c1 -2.26%
CCOC(=O)N1CCN(Cc2nnc(-c3ccccc3Cl)o2)CC1 0.35%
CCOc1ccc(NC(=O)CSc2nncn2C)cc1 -0.09%
Cc1ccc(S(=O)(=O)N2CCCCC2)cc1C(=O)N1CCN(CCO)CC1 2.45%
CC(C)(CNC(=O)CNC(=O)C1CCCCC1)N1CCOCC1 -1.27%
COc1ccc(NC(=O)c2cc(-c3cc(OC)c(OC)c(OC)c3)nc3ccccc23)c(OC)c1 1.42%
Nn1c(SCc2ccccc2)nnc1C1CCCCC1 1.23%
O=C(COC(=O)Cn1cnc2ccccc21)Nc1cccc2c1C(=O)c1ccccc1C2=O -5.74%
Cc1ccc(S(=O)(=O)NCC(=O)N(CC(=O)NCC2CCCO2)c2cccc(F)c2)cc1 (centres undefined) -1.71%
O=C(N/N=C/c1ccc(Cl)cc1)c1nc2ccc([N+](=O)[O-])cc2c(=O)[nH]1 1.51%
CC1CCN(C(=O)COC(=O)CCC(=O)c2cccs2)CC1 0.85%
CCC1CCCCN1C(=S)Nc1ccc(S(=O)(=O)Nc2ncccn2)cc1 (centres undefined) -1.92%
NS(=O)(=O)c1ccc(NC(=S)N2CCCC2)cc1 -6.36%
Cc1ccc(S(=O)(=O)N2CCCCC2)cc1NC(=O)[C@@H]1CCCN1C(=O)c1cccs1 -0.43%
COc1ccc(CCNC(=O)COC(=O)c2cc(=O)c3ccccc3o2)cc1 -0.35%
O=C(CSc1c2c(nc3ccc(Cl)cc13)CCCC2)NCc1ccco1 0.25%
CCc1ccc2nc3sc(C(=O)Nc4nnc(CC)s4)c(N)c3cc2c1 2.24%
O=C(O)c1cc2ccccc2c(=O)s1 -0.71%
Cc1cc(C)c2c(-n3cccc3)c(NC(=O)OCc3ccccc3)sc2n1 0.08%
Cc1nn(-c2ccccc2)c(C)c1/C=C/C(=O)OC(C)C(N)=O (centres undefined) -7.09%

Tm shift relative to glycine control, active:
O=C(CN1C(=O)CC(c2ccccc2)=Nc2ccccc21)NC1CCCCC1 300%
O=C(Nc1ccc2c(c1)CCC2)c1ccc(Br)s1 14.5%
O=C(Cn1cc(/C=N/NC(=O)c2cccc(C(F)(F)F)c2)c2ccccc21)Nc1ccc(F)cc1 15.8%
NC(=O)c1c(Nc2nc3c(F)cccc3s2)sc2c1CCCC2 10.8%
COc1ccc(NC(=O)c2cn(-c3ccccc3)nc2SC)cc1 18.1%
CSc1ncccc1C(=O)Nc1nc2ccc(F)cc2s1 11.6%
Cc1ccc(-c2nn(-c3ccccc3)cc2/C=C/C(=O)Nc2cccc(S(N)(=O)=O)c2)cc1 28.9%
Cc1ccc(-n2ncc3c(N4CCN(c5ccc(F)cc5)CC4)ncnc32)c(C)c1 10.6%
COC(=O)c1sc(N)c(C(=O)OC)c1COC(=O)CNS(=O)(=O)c1ccc(C)cc1 13.2%
O=C(CSc1nc(Nc2ccccc2)nc(N2CCOCC2)n1)Nc1cc(Cl)ccc1O 32.6%
CSc1nsc(NC(=O)Nc2ccccc2)n1 19.7%
